# Laboratory results from PubChem BioAssay AID2796 (The Scripps Research Institute Molecular Screening Center, 2010).
# Out of some 320,000 compounds screened, about 8,000 (2.5%) were called active. This is one part of a sample in which actives are shown more often than they occur. No stated cut-off is given here; in the data, active means activation above about 47%; inactive means the rest.
# Target: Aryl hydrocarbon receptor (Homo sapiens) (UniProt P35869)
# Test: AHR activators, primary screen, cell-based, luminescence, luciferase reporter, human (AID 2796);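 further: 0% = vehicle wells and 100% = reference agonist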
# Conditions: AHR-responsive luciferase reporter cells, at 5 µM, stronger effect = higher value
# Sequence of Aryl hydrocarbon receptor (Homo sapiens) (P35869 whole entry, looked up): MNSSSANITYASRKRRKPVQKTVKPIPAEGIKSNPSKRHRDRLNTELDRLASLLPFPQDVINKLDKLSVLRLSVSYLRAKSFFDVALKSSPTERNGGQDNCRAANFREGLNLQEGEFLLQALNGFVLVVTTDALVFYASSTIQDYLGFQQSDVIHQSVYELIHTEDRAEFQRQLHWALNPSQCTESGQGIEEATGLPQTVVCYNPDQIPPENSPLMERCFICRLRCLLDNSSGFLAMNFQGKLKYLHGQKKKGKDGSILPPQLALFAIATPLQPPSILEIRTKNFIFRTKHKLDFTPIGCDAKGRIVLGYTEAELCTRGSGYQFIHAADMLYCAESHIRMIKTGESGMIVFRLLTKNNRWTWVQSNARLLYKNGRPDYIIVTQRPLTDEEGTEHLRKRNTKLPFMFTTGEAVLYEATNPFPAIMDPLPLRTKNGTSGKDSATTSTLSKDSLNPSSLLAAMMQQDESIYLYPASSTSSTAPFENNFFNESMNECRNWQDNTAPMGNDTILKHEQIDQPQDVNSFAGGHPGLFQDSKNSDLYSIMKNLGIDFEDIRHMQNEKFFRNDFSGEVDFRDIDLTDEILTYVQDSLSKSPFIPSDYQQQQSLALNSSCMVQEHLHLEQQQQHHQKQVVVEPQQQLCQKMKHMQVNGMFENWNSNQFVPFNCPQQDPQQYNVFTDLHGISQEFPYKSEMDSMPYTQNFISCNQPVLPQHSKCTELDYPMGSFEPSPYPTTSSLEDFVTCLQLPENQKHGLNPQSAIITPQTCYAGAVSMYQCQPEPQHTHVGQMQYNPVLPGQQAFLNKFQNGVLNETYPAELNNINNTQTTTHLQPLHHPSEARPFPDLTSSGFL
row,SMILES,activation
1,O=C(Nc1ccccc1)c1ccc(NC(=O)c2cccs2)cc1,-3.44% (inactive)
2,CC1CCc2c(nc3ncnn3c2Nc2ccc(OC(F)(F)F)cc2)C1 (configuration not stated),12.3% (inactive)
3,CC(Oc1cccc(NC(=O)c2cccs2)c1)C(=O)c1ccccc1 (configuration not stated),5.22% (inactive)
4,O=C(O)c1ccccc1-c1ccccc1C(=O)Nc1ccccc1Br,0.17% (inactive)
5,CC(=O)Nc1ccc(-c2nc3ccccc3o2)cc1,80.5% (active)
6,COc1ccccc1NC(=O)c1cc(Cl)nnc1Cl,17.1% (inactive)
7,O=C(NC1CCCC1)C1CCN(C(=O)Nc2cccc(Cl)c2)CC1,0.72% (inactive)
8,CCN(C(=O)COC(=O)c1ccc(COc2ccc3c(C)cc(=O)oc3c2)cc1)C1CCS(=O)(=O)C1 (configuration not stated),1.82% (inactive)
9,O=C(c1ccc(Cl)c([N+](=O)[O-])c1)N1CCN(c2ccccc2)CC1,2.09% (inactive)
10,Cc1ccc(Sc2cc(N3CCOCC3)nc(-c3ccccc3)n2)cc1,3.2% (inactive)
11,COCCN(Cc1ccccc1)C(=O)Cc1ccc(S(=O)(=O)N2CCOCC2)s1,0.03% (inactive)
12,CCOC(=O)C1CCN(c2ncnc3c2c(-c2ccccc2)cn3-c2ccc(C)cc2)CC1,-0.73% (inactive)
13,OCc1ccc(-c2ccccc2)c(-c2ccccc2)c1,-2.37% (inactive)
14,CCc1cc2c(=O)c(-c3ccc(F)cc3)c(C(F)(F)F)oc2cc1OCC(=O)O,8.09% (inactive)
15,Cc1sc2ncn(CC(=O)NCCCC(=O)N3CCN(c4ccccc4F)CC3)c(=O)c2c1C,-0.77% (inactive)
16,FC(F)(F)c1ccc(-n2cn[nH]c2=S)cc1,-2.71% (inactive)
17,CSCCC(Nc1ccc(S(=O)(=O)N2CCOCC2)cc1[N+](=O)[O-])C(=O)OCC(=O)N(C(C)C)C(C)C (configuration not stated),-0.88% (inactive)
18,Cc1ccnc(-n2sc3ccccc3c2=O)n1,98.3% (active)
19,Cc1ccc(C(=O)Nc2ccccc2-c2ccccc2)cc1S(=O)(=O)Nc1ccccc1,2.25% (inactive)
20,Brc1c(CSc2nncc3ccccc23)nc2ccccn12,48.9% (active)
21,COc1ccc(OCCNC(=O)c2cc(C3CC3)nc3c2cnn3C(C)C)cc1,5.03% (inactive)
22,Cc1cc(C)c(S(=O)(=O)c2ccccc2)c(OC(=O)c2c(F)cccc2Cl)n1,-0.47% (inactive)
23,Cc1cc(N/N=C\c2ccc(Br)cc2)nc(-n2nc(C)cc2C)n1,27.3% (inactive)
24,O=C(/C=C(O)/C=C/c1ccc(O)cc1)/C=C/c1ccc(O)cc1,-0.31% (inactive)
25,N#Cc1ccc(C(=O)Nc2cccc3cccnc23)c(F)c1,-3.07% (inactive)

row,SMILES,activation
1,CCCCNC(=O)N1CCCC(N(C)CCc2ccc(OC)c(OC)c2)C1 (configuration not stated),-0.75% (inactive)
2,COc1ccccc1N1CCN(C(=O)c2cc3c(-c4ccc(Cl)cc4)nn(C)c3s2)CC1,121% (active)
3,COc1ccc(Nc2nc(=O)[nH]nc2C)cc1,-3.65% (inactive)
4,COC(=O)[C@]1(Cc2ccccc2)N[C@H](CN(C)S(=O)(=O)c2ccc(OC(F)(F)F)cc2)[C@@H]2C(=O)N(C)C(=O)[C@@H]21,-1.46% (inactive)
5,COc1cccc(C(=O)Nc2nc3ccc(S(C)(=O)=O)cc3s2)c1,7.38% (inactive)
6,Cc1cccc(C(C)C)c1NC(=O)COC(=O)C1CC(=O)N(Cc2ccccc2)C1 (configuration not stated),3.03% (inactive)
7,COc1ccc(-c2nn(-c3ccccc3)cc2/C=N/Nc2ccccn2)cc1OC,30.3% (inactive)
8,CCOc1c2ccc(C(=O)NC3CCCc4ccccc43)cc2nn1CC (configuration not stated),7.2% (inactive)
9,CCCn1c(CCNc2nc(-c3ccc(OC)cc3)cs2)nc2ccccc21,15% (inactive)
10,NS(=O)(=O)c1cccc(NC(=O)CN2CCCc3ccccc32)c1,3.96% (inactive)
11,O=C(c1ccc(=O)oc1)N1CCC(C(O)(c2ccccc2)c2ccccc2)CC1,0.25% (inactive)
12,CCOC(=O)CCP(=O)(O)C(O)(c1ccccc1)c1ccccc1,-2.52% (inactive)
13,CCC(CC)COC(=O)C1=C(C)NC(=O)NC1c1ccc([N+](=O)[O-])cc1 (configuration not stated),-3.02% (inactive)
14,Cc1nn(C)c(C)c1Sc1ccccc1N,2.57% (inactive)
15,Cc1cc(S(=O)(=O)Nc2ccc(C(=O)NCC(c3ccco3)N3CCCC3)cc2)ccc1F (configuration not stated),2.37% (inactive)
16,O=C(c1c(F)cccc1F)N1CCN(c2ncc(Br)cn2)CC1,1.98% (inactive)
17,CCCN(C(=O)CSc1nnc(N)s1)c1c(N)n(Cc2ccccc2)c(=O)[nH]c1=O,0.7% (inactive)
18,Cn1cncc1C#Cc1c(-c2ccsc2)sc2ccccc12,52.7% (active)
19,CCOC(=O)C1CN(S(=O)(=O)c2ccc(OC)cc2)c2cc(Cl)ccc2O1 (configuration not stated),1.38% (inactive)
20,Cc1c2cnn(-c3ccccc3)c(=O)c2c(C)n1CCCC(=O)N1CCN(C)CC1,-2.09% (inactive)
21,O=C(CCN1C(=O)[C@H]2CC=CC[C@H]2C1=O)NCc1nc(-c2ccccc2)no1,1.79% (inactive)
22,C=CCSc1nnc2c(n1)-c1cccc3cccc-2c13,56.7% (active)
23,Nc1ncnc2c1ncn2[C@@H]1O[C@H](CNCc2cccn2-c2nccs2)[C@@H](O)[C@H]1O,-1.49% (inactive)
24,CCOc1ccc(/C=C(/NC(=O)c2ccccc2)C(=O)NCCC(=O)O)cc1,3.46% (inactive)
25,COc1cc(SC#N)ccc1N=Cc1c(C)[nH]n(-c2ccc(C)cc2)c1=O,71.7% (active)

row,SMILES,activation
1,Cc1cccc(NC(=O)c2ccc3ccccc3n2)n1,82.1% (active)
2,CCc1cccc(C)c1NC(=O)COC(=O)CNC(=O)c1cccs1,2.33% (inactive)
3,CC1CCc2c(c3ccccc3[nH]c2=O)O1 (configuration not stated),45.7% (inactive)
4,CCCCn1c(SCC(=O)N2CCOCC2)nc2c1c(=O)n(C)c(=O)n2C,0.02% (inactive)
5,CC(=O)NCCC(=O)Nc1nc(-c2ccc3c(c2)OCCO3)cs1,40.4% (inactive)
6,COC(=O)C1=C(N)Oc2c(oc(CO)cc2=O)C1c1c(F)cccc1Cl (configuration not stated),-0.25% (inactive)
7,COCc1nnc(NC(=O)c2ccc3c(c2)OCO3)s1,50% (active)
8,CC1=NNC(=O)C1CC(=O)N/N=C/c1ccncc1 (configuration not stated),-0.52% (inactive)
9,CCc1nn(CCCC(=O)Nc2ccc(C)c(C)c2)c(=O)c2cc3occc3n12,4.33% (inactive)
10,CC(=O)Oc1ccc2c(=O)oc(-c3ccc([N+](=O)[O-])cc3)nc2c1,14.1% (inactive)
11,CC(C)CC1NC(=O)c2cc(Cl)ccc2-n2c1nc1ccccc1c2=O (configuration not stated),20.2% (inactive)
12,N#C/C(=C\c1cccnc1)C(=O)Nc1ccc(SC(F)F)cc1,3.63% (inactive)
13,[O-][n+]1c2c(nn1-c1ccc(Cl)c(Cl)c1)-c1nonc1CC2,78.5% (active)
14,CN=c1scc(-c2cc(OC)ccc2OC)n1/N=C/c1c(C)[nH]c2ccccc12,-2.76% (inactive)
15,CCOc1ccc(CN2CCN(CCCc3ccccc3)C(CCO)C2)cc1 (configuration not stated),0.01% (inactive)
16,Cc1ccc(C)c(NC(=O)COC(=O)Cn2c(C)csc2=O)c1,2.35% (inactive)
17,COc1cc2[nH]c(=S)n(Cc3ccc(F)cc3)c(=O)c2cc1OC,0.4% (inactive)
18,Cc1ccc(-c2nc(C#N)c(NCCCn3ccnc3)o2)cc1,124% (active)
19,CCOCCn1c(-c2ccccc2)nc2ccccc21,-0.77% (inactive)
20,Cc1ccc(N=Cc2c(O)cc(C)oc2=O)c(C)c1,-0.65% (inactive)
21,CC(=O)C1=C(O)C(=O)N(c2ccc(Br)cc2)C1c1ccc([N+](=O)[O-])cc1 (configuration not stated),62.3% (active)
22,O=C(NCc1cccnc1)c1ccc(CS(=O)(=O)c2ccc(Br)cc2)o1,77.4% (active)
23,CCCOc1ccc(Cn2ccnc2)cc1[N+](=O)[O-],59.2% (active)
24,CCN(CC)CCNC(=O)CCCCCn1c(=O)[nH]c2cc(C(=O)OC)ccc2c1=O,1.58% (inactive)
25,CC(=O)NC(CC(=O)Nc1ccc(S(=O)(=O)N2CCOCC2)cc1)c1ccccc1 (configuration not stated),0.88% (inactive)

row,SMILES,activation
1,O=C(COc1ccccc1)Nc1cc2c3c(c1)CC(=O)N3CCC2,8.04% (inactive)
2,Cc1nn(-c2ccccc2)c(=O)c2noc(C)c12,-0.28% (inactive)
3,CC(=O)Oc1cccc(C(=O)Nc2ccccc2NC(=O)c2cccc(OC(C)=O)c2)c1,2.51% (inactive)
4,CCCc1cc(=O)oc2c(C)c(OCC(=O)Nc3ccccn3)ccc12,2.02% (inactive)
5,O=C1COc2ccc(C(=O)COC(=O)c3ccccc3Cl)cc2N1,-0.97% (inactive)
6,Cc1ccc(O)c(CCc2ccccc2)n1,21.5% (inactive)
7,O=C(CN1CCN(c2ccc(Cl)cc2)CC1)c1ccccc1,73.2% (active)
8,COc1ccc(Nc2nnc(C)c3ccccc23)cc1,102% (active)
9,CC(C)N1C(=S)SC(C)(C)C1n1oc(=O)n(-c2ccc(Cl)c(Cl)c2)c1=O (configuration not stated),7.15% (inactive)
10,S=c1[nH]nc(COc2ccccc2)n1-c1ccccc1,-2.15% (inactive)
11,c1ccc2[nH]c(-c3nc4ccccc4[nH]3)nc2c1,71.2% (active)
12,Cc1sc(NC(=O)c2ccc3ncsc3c2)c(C(N)=O)c1C,5.88% (inactive)
13,CC(C)OC(=O)CN1CCN(c2ccc(Cl)cc2)CC1,1.24% (inactive)
14,C[C@H](CO)N1C[C@H](C)[C@H](CN(C)C(=O)Nc2ccc(C(F)(F)F)cc2)Oc2c(NC(=O)c3ccncc3)cccc2C1=O,5.42% (inactive)
15,O=c1[nH]c(-c2cccs2)nc2ccccc12,71.2% (active)
16,Fc1ccc2nc(Nc3nc4c(s3)CCCC4)sc2c1,49.8% (active)
17,CCN(CC)c1ccc(/C=N/NC(=O)c2cnccn2)c(O)c1,22.4% (inactive)
18,Clc1ccc(-c2cc(C3CCNCC3)[nH]n2)c(Cl)c1,-7.18% (inactive)
19,COc1ccccc1-c1nnc(SCC(=O)Nc2ccccc2)o1,75.5% (active)
20,C[C@]12CC[C@H](O)CC1=CCC1C2CC[C@@]2(C)C1CC[C@@H]2NC(=O)CCC(=O)O (some centres not stated),-0.38% (inactive)
21,NC(=O)Nc1ccccc1C(=O)NCCc1ccccc1,109% (active)
22,Cc1ccc(-n2ncc3c(Nc4cccc(C(=O)O)c4)ncnc32)cc1,-0.95% (inactive)
